Compound activity: PubChem BioAssay, several laboratories
In the library only some 4.2% were active in any assay of this set; here they are far more common.
AHR activator: activators of human aryl hydrocarbon receptor; P35869; activation, % at 5 µM; AID 2796; AHR-responsive luciferase reporter cells, luminescence; hit rate 2.5% among 320,000; in the data active = activation above about 47%;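 also: 0% = vehicle wells and 100% = reference agonist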
Target sequence (P35869 whole entry, looked up): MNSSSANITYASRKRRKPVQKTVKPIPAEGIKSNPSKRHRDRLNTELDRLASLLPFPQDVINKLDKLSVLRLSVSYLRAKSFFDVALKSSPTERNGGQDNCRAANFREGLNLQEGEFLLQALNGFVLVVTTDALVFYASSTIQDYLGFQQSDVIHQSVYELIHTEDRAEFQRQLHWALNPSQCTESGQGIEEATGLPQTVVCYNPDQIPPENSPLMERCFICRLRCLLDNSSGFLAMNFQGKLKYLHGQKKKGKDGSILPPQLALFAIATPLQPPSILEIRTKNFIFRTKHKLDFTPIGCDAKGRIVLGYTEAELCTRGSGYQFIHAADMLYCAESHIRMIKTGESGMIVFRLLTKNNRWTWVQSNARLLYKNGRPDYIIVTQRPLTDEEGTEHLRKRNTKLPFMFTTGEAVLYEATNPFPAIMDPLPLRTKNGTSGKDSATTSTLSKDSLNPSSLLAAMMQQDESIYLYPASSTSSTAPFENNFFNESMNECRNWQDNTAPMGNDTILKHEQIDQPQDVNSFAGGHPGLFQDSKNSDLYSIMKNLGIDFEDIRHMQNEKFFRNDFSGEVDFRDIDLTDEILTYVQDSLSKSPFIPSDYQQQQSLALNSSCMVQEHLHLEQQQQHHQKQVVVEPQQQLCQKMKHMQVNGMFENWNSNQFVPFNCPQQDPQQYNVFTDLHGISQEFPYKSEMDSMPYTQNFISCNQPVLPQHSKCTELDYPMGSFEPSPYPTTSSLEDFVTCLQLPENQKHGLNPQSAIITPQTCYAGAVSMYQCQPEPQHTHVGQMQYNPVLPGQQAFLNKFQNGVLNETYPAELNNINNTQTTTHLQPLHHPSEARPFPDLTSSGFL
FXN GAA850 act: increases GAA850 frataxin promoter reporter activity. HEK293 lucGAA850 FXN promoter luciferase reporter, 24 h; percent of 10 µM SAHA response. activation, % at 6 µM. hit rate 0.56% among 360,000. AID 540364;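 active = activation above the average of all compounds screened plus 3 SD, cutoff fixed separately per campaign, cut at about 7.5% in these data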;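 also: 0% = DMSO wells and 100% = 10 µM SAHA wells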
esBAF inh: SWI/SNF esBAF complex inhibition | hit rate 2% among 350,000 | reporter increase, % at 12.5 µM | mouse ES cells, Bmi1-luciferase knock-in reporter, 24 h; 100% = twice the neutral-well signal; in the data active = activation above about 40%; inconclusive = no clear call, values can overlap the other calls;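 also: 0% = median of the plate's neutral control wells and 100% = double that signal; a rise in the Bmi1 reporter signal indicates esBAF inhibition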
Wnt bcat act: Wnt/beta-catenin pathway activation. Wnt/beta-catenin reporter cell assay, activator, plate reader. activation, % at 9.35 µM. hit rate 1.2% among 300,000. AID 743398; in the data active = activation above about 30%, passing the limit was not always enough; inconclusive = no clear call, values can overlap the other calls;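 also: 0% = neutral control wells and 100% = positive control wells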
MITF act: activators of MITF-driven TRPM1 promoter activity in SK-MEL-5 cells | activation, % at 12.5 µM | SK-MEL-5 TRPM1-promoter luciferase, 24 h; % of positive control, neutral wells = 0 | AID 588334 | hit rate 0.75% among 300,000;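 active = mean activation of at least 80% with every replicate also reaching 80%; inconclusive = mean reaches 80% but some replicate falls short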;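 also: 0% = neutral control wells and 100% = parthenolide positive control wells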
* hit, by the source's call; ? = inconclusive; nt = no result shown; ! = a repeat was not active.

SMILES	AHR activator	FXN GAA850 act	esBAF inh	Wnt bcat act	MITF act
O=C(C[C@H]1C=C[C@H](NC(=O)Nc2ccccc2)[C@@H](CO)O1)NCc1ccccn1	nt	nt	0	nt	nt
COc1ccc(NC(=O)Nc2ccc3c(c2)[C@@H]2C[C@@H](CC(=O)N(C)C)O[C@@H](CO)[C@@H]2O3)cc1	nt	nt	-1	nt	nt
COc1ccccc1NC(=S)NC(=O)Cc1ccccc1	14	-1	nt	5	nt
Nc1cc(C(F)(F)F)ccc1NCCc1ccccn1	64*	0	-6	0	5
CC(C)(C)c1csc(NC(=O)c2ccc(Cl)s2)n1	1	3	94*	nt	38
CCOC(=O)C(=Cc1ccc(OCc2ccc([N+](=O)[O-])cc2)c(OC)c1)C(=O)OCC	-1	-1	nt	nt	-2
Cc1ccsc1/C=N/n1c(-c2cccnc2)n[nH]c1=S	60*	0	0	nt	nt
CN=c1sc2ccccc2n1CC(O)COCc1ccco1 (stereo not drawn)	11	-2	nt	nt	-6
O=C(Nc1ccccc1C(F)(F)F)c1cc2ccccc2o1	3	4	52*	14	56
Cc1ccc(SC[C@H](c2ccccc2)N2CCN(C)CCC2=O)cc1	nt	4	51*	17	69
Cc1ccc(C)c2nc(SCC(=O)NCc3cccs3)c(C#N)cc12	0	3	-8	nt	-7
C[C@H](CO)N1C[C@H](C)[C@@H](CN(C)S(C)(=O)=O)Oc2ccc(NC(=O)Nc3cccc4ccccc34)cc2C1=O	nt	nt	0	nt	nt
C[C@H]1CCCCO[C@H](CN(C)C(=O)NC2CCCCC2)[C@@H](C)CN([C@@H](C)CO)C(=O)c2cc(NC(=O)Cc3ccccc3)ccc2O1	nt	nt	14	nt	nt
O=C(Nc1ccc2c3c(cccc13)CC2)c1ccco1	5	2	27	nt	34
C[C@@H]1CN([C@H](C)CO)C(=O)c2cccc(NS(=O)(=O)c3ccc(F)cc3)c2O[C@@H]1CN(C)C(=O)Nc1cccc2ccccc12	nt	nt	0	nt	nt
COc1ccc(-c2nc(C3CCCCC3)no2)cc1OC	-3	3	60*	-2	106*
CCCc1cc2c(=O)c(-c3ccc4c(c3)OCCO4)coc2cc1OS(C)(=O)=O	9	5	nt	8	59
N/C(=N\OC(=O)Cc1cccs1)c1ccccc1	-2	2	72*	nt	nt
Oc1ccc(C=NNc2nc3ccccc3s2)c(O)c1	nt	0	nt	-4	-13
Cc1nc2cc(NCc3nc4ccccc4n3Cc3ccccc3)ccc2n1C	27	-13	nt	nt	34
CC(=O)N(C)C[C@H]1Oc2cc(C#Cc3cccnc3)ccc2S(=O)(=O)N([C@H](C)CO)C[C@H]1C	nt	nt	5	nt	nt
N#C/C(=C\c1ccccn1)c1nc2ccccc2s1	11	5	33	7	-28
O=C(c1nnc(-c2ccncc2)o1)c1ccccc1Cl	2	3	2	35*	-1
O=C(COc1ccccc1/C=C1\SC(=O)NC1=O)Nc1ccc(F)cc1	98*	1	nt	0	-12
CC(C)OCc1c(C(=O)Nc2nccs2)oc2ccccc12	57*	1	-9	0	-18
SMILES	AHR activator	FXN GAA850 act	esBAF inh	Wnt bcat act	MITF act
O=C(c1cc2ccccc2[nH]1)N1CCOCC1	45	2	nt	36*	-23
COCCNC(=O)C(=O)Nc1cccc(Br)c1	0	5	57*	5	54
O=C(Nc1cccc([N+](=O)[O-])c1)Nc1cccc([N+](=O)[O-])c1	2	0	nt	3	11
COc1ccc(C(=O)Nc2cccc(C)c2)cc1	0	3	14	58*	nt
Nc1nc2ccccc2n1C(=O)c1ccco1	nt	5	nt	37*	28
Cc1ccc(S(=O)(=O)Nc2cccc3c2O[C@@H](CN(C)C(=O)Nc2ccc4c(c2)OCO4)[C@H](C)CN([C@@H](C)CO)C3=O)cc1	1	0	60*!	1	-1
CC(C)OCCCN1CN(S(=O)(=O)c2ccccc2)c2nc3ccccc3nc21	-4	2	43*	7	38
Cc1ccc(NC(=O)c2cnn(-c3ccccc3)c2NC(=O)c2ccco2)cc1C	19	0	55*	10	20
COC(=O)c1ccc(NC(=O)c2ccc3nccnc3c2)cc1	-5	-1	14	7	12
CCN1CCN(c2nnc(-c3ccccc3)c3ccccc23)CC1	2	1	-8	0	-3
CO[C@@H]1CN(C)C(=O)c2ccc(NC(=O)C3CC3)cc2OC[C@H](C)N(C(=O)NC(C)C)C[C@H]1C	nt	nt	0	nt	nt
COc1ccc(NC(=O)NCCN2C(=O)C3C4C=CC(C4)C3C2=O)cc1 (stereo not drawn)	2	3	58*	24	36
COc1ccc(C(=O)NCCC2=CCCCC2)cc1OC	15	3	50*	nt	nt
C[C@@H](NC(=O)C[C@H]1C=C[C@H](NC(=O)Cc2ccccn2)[C@@H](CO)O1)c1ccccc1	nt	nt	2	nt	nt
CCn1c(NC(=S)Nc2ccccc2)nc2ccccc21	56*	0	1	33*	nt
Cn1nc(C(=O)Nc2cccc(C(F)(F)F)c2)ccc1=O	12	0	-3	-1	21
N/C(=N\OC(=O)c1cccc(Cl)c1)c1ccccn1	70*	-1	nt	-18	2
COc1ccc(NC(=O)c2ccc3[nH]c(C)c(C)c3c2)cc1	nt	1	58*	16	88*
Cc1c(/C=N\NC(=O)c2c[nH]c3ccccc23)cnn1C	76*	3	nt	21	-4
Cc1nn(Cc2ccccc2Cl)c2sc(C(=O)NCCCn3ccnc3)cc12	49*	1	6	-2	-10
CO[C@H]1CN(C)C(=O)c2ccc(NS(=O)(=O)c3c(C)noc3C)cc2OC[C@H](C)NC[C@@H]1C	nt	nt	2	nt	nt
Cc1nc2ccccn2c1C(=O)/C=C/c1ccc(F)cc1	-7	1	100*	nt	-10
C[C@H]1CCCCO[C@@H](CN(C)S(=O)(=O)c2cccs2)[C@@H](C)CN([C@@H](C)CO)C(=O)c2cc(NC(=O)C3CCCCC3)ccc2O1	nt	nt	2	nt	nt
CNCCc1ccccn1	-1	-1	3	-1	-6
CC(C)c1ccc(N=C2N=C(N)c3ccccc32)cc1	48*	5	nt	49*	-1
SMILES	AHR activator	FXN GAA850 act	esBAF inh	Wnt bcat act	MITF act
C/C(=N\Nc1nc(N)cc(Cl)n1)c1cccc(N)c1	65*	7	7	-1	17
CCOc1ccc(CCNC(=O)COC(=O)c2cccc(N(C)C)c2)cc1OCC	8	4	54*	51*	44
O=C(NCC1CC1)[C@@H]1[C@@H](CO)[C@@H]2Cn3c(ccc(-c4cccc(F)c4)c3=O)[C@@H]2N1CC1CCCC1	nt	nt	2	nt	nt
CO[C@H]1CN(C)C(=O)c2ccc(NS(C)(=O)=O)cc2OC[C@H](C)N(Cc2cncnc2)C[C@H]1C	nt	nt	-3	nt	nt
O=C(/C=C/c1ccc2c(c1)OCO2)Nc1nncs1	89*	2	nt	61*	nt
COc1ccccc1C(=O)Nc1ccccn1	7	0	nt	nt	33
